# For part of these data: Results with a measured potency or affinity are listed apart.
# Columns and labels:
# Set-up in all cases: scale not given: direction of the effect not stated beside the values
# [1] = target: Protein translocase subunit SecA (Escherichia coli (strain K12)) (UniProt P10408); assay: Assay to Identify E. coli SecA ATPase Inhibitors; type: functional; conditions: 30 µM
# [2] = target: T1, Ubiquitin-activating enzyme e1, putative (Leishmania donovani (strain BPK282A1)) (UniProt E9BSI1); assay: Leishmania donovani Ubiquitin Activating Enzyme (LdE1); type: functional; conditions: 30 µM
# T1 sequence (whole entry): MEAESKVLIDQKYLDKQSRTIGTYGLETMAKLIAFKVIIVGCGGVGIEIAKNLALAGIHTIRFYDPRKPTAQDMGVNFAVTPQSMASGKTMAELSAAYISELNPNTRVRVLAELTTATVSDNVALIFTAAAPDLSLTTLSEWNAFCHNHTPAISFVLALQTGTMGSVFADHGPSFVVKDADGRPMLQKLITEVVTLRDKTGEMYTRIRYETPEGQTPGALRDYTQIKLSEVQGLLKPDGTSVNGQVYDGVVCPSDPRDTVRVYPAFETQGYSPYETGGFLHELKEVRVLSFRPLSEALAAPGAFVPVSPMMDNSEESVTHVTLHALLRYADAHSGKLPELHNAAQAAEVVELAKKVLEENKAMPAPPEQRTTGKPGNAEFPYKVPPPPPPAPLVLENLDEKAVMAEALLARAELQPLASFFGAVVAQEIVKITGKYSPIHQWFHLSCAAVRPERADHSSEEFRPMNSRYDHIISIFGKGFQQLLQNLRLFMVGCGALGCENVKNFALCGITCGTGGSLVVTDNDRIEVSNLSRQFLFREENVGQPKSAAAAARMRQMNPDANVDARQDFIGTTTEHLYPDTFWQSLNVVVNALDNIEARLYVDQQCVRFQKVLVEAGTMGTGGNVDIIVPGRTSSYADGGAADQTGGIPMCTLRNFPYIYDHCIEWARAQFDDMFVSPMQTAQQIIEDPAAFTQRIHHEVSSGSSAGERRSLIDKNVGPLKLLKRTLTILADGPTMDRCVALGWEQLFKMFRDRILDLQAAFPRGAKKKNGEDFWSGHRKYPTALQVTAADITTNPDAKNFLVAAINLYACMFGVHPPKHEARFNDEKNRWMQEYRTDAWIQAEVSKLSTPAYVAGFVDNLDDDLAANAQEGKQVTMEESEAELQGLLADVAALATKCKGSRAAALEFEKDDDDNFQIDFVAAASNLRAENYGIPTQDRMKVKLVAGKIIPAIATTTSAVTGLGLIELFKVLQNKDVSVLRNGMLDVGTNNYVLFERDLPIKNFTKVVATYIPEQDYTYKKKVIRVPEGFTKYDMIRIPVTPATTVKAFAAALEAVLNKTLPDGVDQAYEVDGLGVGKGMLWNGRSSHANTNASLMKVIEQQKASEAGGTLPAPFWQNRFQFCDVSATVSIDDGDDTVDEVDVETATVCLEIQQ
# [3] = target: T2, Aspartate--tRNA(Asp/Asn) ligase (Mycobacterium tuberculosis (strain ATCC 25618 / H37Rv)) (UniProt P9WFW3); assay: Assay for Asp RNA synthetase-1 from Mycobacterium tuberculosis; type: functional; conditions: 30 µM; also: in the data most compounds retested in dose-response had high values
# T2 sequence (whole entry): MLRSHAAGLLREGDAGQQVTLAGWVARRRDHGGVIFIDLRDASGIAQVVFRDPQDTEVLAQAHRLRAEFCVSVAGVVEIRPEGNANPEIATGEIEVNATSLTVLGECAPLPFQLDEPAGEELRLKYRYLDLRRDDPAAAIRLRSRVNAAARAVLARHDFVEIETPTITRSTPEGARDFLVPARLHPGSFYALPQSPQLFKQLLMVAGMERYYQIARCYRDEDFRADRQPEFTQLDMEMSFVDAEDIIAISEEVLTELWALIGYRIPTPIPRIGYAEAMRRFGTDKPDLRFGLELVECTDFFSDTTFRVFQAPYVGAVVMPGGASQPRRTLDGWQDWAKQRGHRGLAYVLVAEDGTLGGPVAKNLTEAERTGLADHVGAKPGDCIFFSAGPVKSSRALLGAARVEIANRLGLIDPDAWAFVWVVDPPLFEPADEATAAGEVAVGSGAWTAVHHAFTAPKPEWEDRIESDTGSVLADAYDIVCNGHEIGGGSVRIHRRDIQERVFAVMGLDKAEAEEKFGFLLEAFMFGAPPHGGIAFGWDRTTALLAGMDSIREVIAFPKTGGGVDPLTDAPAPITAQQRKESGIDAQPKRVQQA
# [4] = target: Sialic acid-binding Ig-like lectin 9 (Homo sapiens) (UniProt Q9Y336); assay: Hs-Siglec9 ALPHAscreen SOP 20170721; conditions: 10 µM
# Trypanosoma cruzi = assay: Trypanosoma cruzi phosphomannomutase and mannose-1-phosphate guanylyltransferase assay; type: functional; conditions: 10 µM
# [5] = target: T3, Arginase-2, mitochondrial (Homo sapiens) (UniProt P78540); assay: in vitro enzyme assay to detect the production of urea directly proportional to the activity of Arginase II; type: functional; conditions: 33.3 µM; also: in the data most compounds retested in dose-response had high values
# T3 sequence (whole entry): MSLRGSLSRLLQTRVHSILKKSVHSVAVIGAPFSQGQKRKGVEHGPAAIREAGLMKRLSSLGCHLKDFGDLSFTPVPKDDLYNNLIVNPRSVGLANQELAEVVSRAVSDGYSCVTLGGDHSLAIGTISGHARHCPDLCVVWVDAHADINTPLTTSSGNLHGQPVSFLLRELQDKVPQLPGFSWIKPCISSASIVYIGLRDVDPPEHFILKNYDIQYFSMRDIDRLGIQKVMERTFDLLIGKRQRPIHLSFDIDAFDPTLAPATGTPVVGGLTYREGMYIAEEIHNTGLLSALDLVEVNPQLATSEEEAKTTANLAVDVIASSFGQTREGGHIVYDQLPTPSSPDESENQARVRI
# [6] = target: T4, Proteasome subunit beta (Trypanosoma cruzi) (UniProt O96673); assay: Trypanosoma cruzi proteasome chymotrypsin-like activity (TcProtChymo) assay.; also: in the data most compounds retested in dose-response had high values; type: functional; conditions: 9.37 µM
# T4 sequence (whole entry): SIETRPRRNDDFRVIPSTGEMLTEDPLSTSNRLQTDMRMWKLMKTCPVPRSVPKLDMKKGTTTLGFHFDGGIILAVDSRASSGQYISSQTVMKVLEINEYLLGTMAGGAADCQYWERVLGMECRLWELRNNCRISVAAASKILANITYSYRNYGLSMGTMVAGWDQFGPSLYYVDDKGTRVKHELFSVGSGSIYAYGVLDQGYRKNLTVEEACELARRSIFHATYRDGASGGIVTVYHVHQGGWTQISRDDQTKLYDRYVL
# Homo sapiens = species: Homo sapiens; assay: To identify inhibition of the IFN signalling (Jak-Stat) pathway via expression of an eGFP reporter gene under the control of an IFN-stimulated response element (ISRE) containing MxA promoter.; type: functional; conditions: 30 µM
# [7] = target: Shiga toxin 2 (Escherichia coli O157:H7) (UniProt P09385+P09386); assay: E. coli 0.157:H7 Shiga Toxin SOP - stx2 screening assay; type: functional; conditions: 30 µM
# [8] = target: T5, Tyrosyl-tRNA synthetase, putative (Trypanosoma cruzi (strain CL Brener)) (UniProt Q4DSP6); assay: Trypanosoma cruzi tyrosyl tRNA synthetase (TcYRS) _High Tyrosine SOP; type: functional; conditions: 30 µM; also: in the data most compounds retested in dose-response had high values
# T5 sequence (whole entry): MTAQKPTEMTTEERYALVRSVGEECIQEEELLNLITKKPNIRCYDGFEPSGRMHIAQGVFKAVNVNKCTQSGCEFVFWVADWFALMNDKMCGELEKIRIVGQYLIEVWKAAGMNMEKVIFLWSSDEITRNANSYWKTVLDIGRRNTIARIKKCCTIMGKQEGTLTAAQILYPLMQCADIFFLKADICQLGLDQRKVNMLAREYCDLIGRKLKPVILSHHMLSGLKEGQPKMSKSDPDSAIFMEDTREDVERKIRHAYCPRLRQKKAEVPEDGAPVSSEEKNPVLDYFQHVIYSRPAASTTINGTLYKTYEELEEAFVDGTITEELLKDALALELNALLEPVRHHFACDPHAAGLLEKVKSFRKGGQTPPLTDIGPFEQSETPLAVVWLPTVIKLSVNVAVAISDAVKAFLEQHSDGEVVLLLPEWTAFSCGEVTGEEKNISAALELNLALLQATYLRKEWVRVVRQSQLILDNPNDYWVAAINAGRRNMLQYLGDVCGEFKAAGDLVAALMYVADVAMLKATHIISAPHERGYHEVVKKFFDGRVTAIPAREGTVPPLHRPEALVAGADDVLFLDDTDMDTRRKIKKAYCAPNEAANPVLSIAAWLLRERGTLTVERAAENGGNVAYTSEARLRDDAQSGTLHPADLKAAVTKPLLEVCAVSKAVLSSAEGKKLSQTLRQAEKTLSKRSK
# [9] = target: T5, Tyrosyl-tRNA synthetase, putative (Trypanosoma cruzi (strain CL Brener)); assay: Trypanosoma cruzi tyrosyl tRNA synthetase (TcYRS) SOP; type: functional; conditions: 30 µM
# [10] = target: Chromo domain-containing protein 1 (Saccharomyces cerevisiae (strain ATCC 204508 / S288c) (Baker's yeast)) (UniProt P32657); assay: ScCHD-1 Enzyme Inhibition Assay; type: functional; conditions: 30 µM; also: in the data most compounds retested in dose-response had high values
# [11] = target: AMP-activated protein kinase, AMPK (Homo sapiens) (UniProt P54646+O43741+P54619+Q9UGJ0+Q9Y478+Q13131+Q9UGI9); assay: AMP-dependent Kinase enzyme assay. An in vitro enzyme assay that detects ADP turnover that is directly proportional to AMPK activity. This uses naive AMPK that is activated during the assay with MK-8722; type: functional; conditions: 30 µM
# Protein translocase subunit SecA (Escherichia coli (strain K12)), sequence (P10408 whole entry): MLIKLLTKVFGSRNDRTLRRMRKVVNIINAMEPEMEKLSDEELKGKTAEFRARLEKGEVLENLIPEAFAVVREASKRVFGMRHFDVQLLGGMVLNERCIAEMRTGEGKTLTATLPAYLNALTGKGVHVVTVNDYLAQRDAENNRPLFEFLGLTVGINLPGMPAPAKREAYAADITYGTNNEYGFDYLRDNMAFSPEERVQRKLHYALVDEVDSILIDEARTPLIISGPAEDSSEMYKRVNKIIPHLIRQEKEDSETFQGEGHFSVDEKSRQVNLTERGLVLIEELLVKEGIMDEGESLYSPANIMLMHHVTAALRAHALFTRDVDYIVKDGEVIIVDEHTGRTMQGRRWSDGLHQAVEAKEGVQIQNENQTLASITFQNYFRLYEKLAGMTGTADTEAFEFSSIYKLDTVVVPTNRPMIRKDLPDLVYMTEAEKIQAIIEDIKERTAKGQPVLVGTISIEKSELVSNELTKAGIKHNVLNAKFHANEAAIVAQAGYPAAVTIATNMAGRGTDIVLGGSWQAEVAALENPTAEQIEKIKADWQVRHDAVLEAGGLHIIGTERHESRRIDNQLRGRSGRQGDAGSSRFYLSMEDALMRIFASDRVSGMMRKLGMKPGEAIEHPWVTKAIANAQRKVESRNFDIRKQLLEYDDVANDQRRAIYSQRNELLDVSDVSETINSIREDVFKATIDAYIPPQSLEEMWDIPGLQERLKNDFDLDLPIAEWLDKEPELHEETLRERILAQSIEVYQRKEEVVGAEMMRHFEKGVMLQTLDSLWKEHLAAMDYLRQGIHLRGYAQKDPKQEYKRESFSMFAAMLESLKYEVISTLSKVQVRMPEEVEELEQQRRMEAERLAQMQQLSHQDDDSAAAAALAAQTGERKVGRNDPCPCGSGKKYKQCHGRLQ
# Sialic acid-binding Ig-like lectin 9 (Homo sapiens), sequence (Q9Y336 whole entry): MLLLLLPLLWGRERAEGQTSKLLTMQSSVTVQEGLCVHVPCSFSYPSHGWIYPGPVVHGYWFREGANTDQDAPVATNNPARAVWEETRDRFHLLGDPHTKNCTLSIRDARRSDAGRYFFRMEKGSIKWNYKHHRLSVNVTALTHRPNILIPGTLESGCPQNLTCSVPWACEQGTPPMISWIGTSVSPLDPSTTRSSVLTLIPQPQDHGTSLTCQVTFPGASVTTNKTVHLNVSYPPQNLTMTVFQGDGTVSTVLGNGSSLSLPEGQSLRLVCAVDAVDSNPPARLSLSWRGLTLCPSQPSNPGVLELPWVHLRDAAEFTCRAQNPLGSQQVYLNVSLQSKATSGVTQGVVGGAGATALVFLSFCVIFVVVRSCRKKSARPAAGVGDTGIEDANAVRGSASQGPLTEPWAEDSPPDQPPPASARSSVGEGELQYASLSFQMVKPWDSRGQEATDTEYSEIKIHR
# Chromo domain-containing protein 1 (Saccharomyces cerevisiae (strain ATCC 204508 / S288c) (Baker's yeast)), sequence (P32657 whole entry, the tested form may be a part): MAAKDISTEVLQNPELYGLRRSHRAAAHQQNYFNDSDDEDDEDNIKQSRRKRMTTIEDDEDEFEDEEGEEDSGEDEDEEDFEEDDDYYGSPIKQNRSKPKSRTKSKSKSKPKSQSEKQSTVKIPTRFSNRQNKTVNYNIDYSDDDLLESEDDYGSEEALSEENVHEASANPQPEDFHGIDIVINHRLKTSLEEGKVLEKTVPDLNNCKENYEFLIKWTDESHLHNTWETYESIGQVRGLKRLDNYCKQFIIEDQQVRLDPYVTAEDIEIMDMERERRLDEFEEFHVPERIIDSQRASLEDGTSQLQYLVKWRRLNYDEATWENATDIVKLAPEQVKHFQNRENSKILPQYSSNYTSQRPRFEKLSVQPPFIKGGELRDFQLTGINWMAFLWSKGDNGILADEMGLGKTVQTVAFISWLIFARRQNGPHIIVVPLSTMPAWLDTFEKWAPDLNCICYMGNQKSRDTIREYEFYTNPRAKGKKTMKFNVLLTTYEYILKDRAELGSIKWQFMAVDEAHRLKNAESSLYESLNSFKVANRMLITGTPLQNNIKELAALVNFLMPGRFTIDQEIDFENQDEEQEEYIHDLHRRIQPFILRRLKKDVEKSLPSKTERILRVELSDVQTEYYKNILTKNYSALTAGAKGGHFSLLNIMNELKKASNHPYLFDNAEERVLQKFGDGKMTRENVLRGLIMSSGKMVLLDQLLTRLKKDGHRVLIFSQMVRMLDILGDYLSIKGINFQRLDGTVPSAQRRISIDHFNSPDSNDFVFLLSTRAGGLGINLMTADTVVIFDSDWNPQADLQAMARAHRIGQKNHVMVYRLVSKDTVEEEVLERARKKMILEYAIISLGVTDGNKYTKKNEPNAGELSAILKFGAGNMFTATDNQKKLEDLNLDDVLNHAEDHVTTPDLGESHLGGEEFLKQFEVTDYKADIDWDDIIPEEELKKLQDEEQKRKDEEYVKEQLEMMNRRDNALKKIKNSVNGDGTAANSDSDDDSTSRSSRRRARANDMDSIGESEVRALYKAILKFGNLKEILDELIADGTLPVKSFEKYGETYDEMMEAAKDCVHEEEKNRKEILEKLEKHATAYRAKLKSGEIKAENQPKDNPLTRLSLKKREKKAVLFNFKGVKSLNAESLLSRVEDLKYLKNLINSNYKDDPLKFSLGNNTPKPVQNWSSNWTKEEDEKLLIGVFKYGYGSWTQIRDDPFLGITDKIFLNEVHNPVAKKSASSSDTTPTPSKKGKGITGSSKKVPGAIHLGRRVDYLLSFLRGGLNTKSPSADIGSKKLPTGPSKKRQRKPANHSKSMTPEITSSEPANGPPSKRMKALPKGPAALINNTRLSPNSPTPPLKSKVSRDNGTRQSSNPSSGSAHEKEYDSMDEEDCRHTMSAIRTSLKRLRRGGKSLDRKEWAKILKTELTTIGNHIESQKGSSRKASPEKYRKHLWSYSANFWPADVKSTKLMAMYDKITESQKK
Compound,Percent Effect [1] [%],Percent Effect [2] [%],Percent Effect [3] [%],Percent Effect [4] [%],Percent Effect (Trypanosoma cruzi) [%],Percent Effect [5] [%],Percent Effect [6] [%],Percent Effect (Homo sapiens) [%],Percent Effect [7] [%],Percent Effect [8] [%],Percent Effect [9] [%],Percent Effect [10] [%],Percent Effect [11] [%]
CC(C)c1nccc([C@H]2C[C@@H]3CCN(Cc4ccco4)C[C@H]3O2)n1,-6.35,-3.9,9.38,3.38,4.58,-7.69,14.4,3.14,5.36,6.84,15.4,1.21,
Cc1cc(CN2CC[C@H]3C[C@H](C(=O)N(C)C)O[C@@H]3C2)no1,-4.45,3.9,-0.0763,14.4,5.36,12.6,13.3,-6.77,-6.84,2.63,-5.13,20.4,
Cc1noc(C)c1CN1CCO[C@H]2CNC[C@H]21,-3.48,9.09,7.37,-4.93,-4.19,-2.02,20,8.41,2.96,0.526,7.69,-4.21,
Cc1noc(C)c1CN1CCCC2(CCN(C(=O)NC3CC3)C2)C1 (stereo not given),-2.63,22.1,0.865,-1.1,-3.94,5.94,17.2,16.8,-1.92,13.5,15,-10.3,
CCc1ccc(CN2CCN(C)c3ncccc3C2)o1,-8.73,1.3,-0.259,15.1,-1.27,-3.24,7.68,6.96,1.33,3.68,-5.13,-4.2,
O=C1CC2(CCCNC2)C(=O)N1Cc1ccccc1 (stereo not given),-1.32,-16.9,1.23,-1.16,-6.57,0.457,16.4,15,2.48,2.9,0,-9.23,
CSc1nccc(N2CCN(C)C3(CCNC(=O)CC3)C2)n1 (stereo not given),-5.63,8,-0.126,2.82,-1.66,5.73,12.6,-2.91,,3.83,13.6,-6.95,-1.22
NC(=O)CN1CCCN(C(=O)Cc2ccc3c(c2)OCO3)CC1,-0.196,5.33,-1.81,2.43,-7.43,3.55,3.48,12,-21.4,3.68,10.3,-7.19,
O=C(C1CC(=O)N(c2ccccc2Br)C1)N1CCC2(CC1)OCCO2 (stereo not given),-3.76,-10.7,2.47,-2.82,-3.21,2.6,11.2,0.465,,1.64,8.64,-2.41,-5.79
CCCN1C(=O)CC2(CCCNC2)C1=O (stereo not given),-4.19,11.7,3.28,-2.44,-1.13,-0.913,3.86,-15.1,2.28,1.93,7.5,-2.73,
